Most compounds without a hit are left out; they make up all but 9.3% or so of the library.
HCV inh: HCV inhibition | Huh7.5.1 HCVcc-Cre infection, luciferase reporter, 44 h | AID 651820 | 3.4% of 340,000 active | Potency, µM (top dose mostly 41.8 µM), most hits filed as inhibitors
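Seed cells (1,000/well) for 4 h; treat with compound and infect with HCVcc-Cre, moi about 0.5. Incubate 44 h, then detect luciferase activity.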
VACV mCherry inh: inhibitors of vaccinia virus infection (mCherry reporter signal) | 0.63% of 310,000 active | Potency, µM (top dose mostly 36.5 µM), most hits filed as inhibitors | Vaccinia virus mCherry reporter infection, fluorescence | AID 720579; calls by dose curve; tested in A549 cells; also: nearly all actives have a fitted effect of over 35% in size
FMDV antiviral: blocks foot and mouth disease virus; 1.2% of 410,000 active; FMDV antiviral cell-based qHTS; Potency, µM (series often up to 57.9 µM), actives largely listed as inhibitors; calls by dose curve; tested in HEK293T cells; also: read-out not given here; nearly all actives have a fitted effect of over 45% in size
VACV Venus inh: inhibitors of vaccinia virus (Venus reporter) | AID 720580 | Potency, µM (titrated, usually from 36.5 µM), actives largely listed as inhibitors | 0.46% of 330,000 active | Vaccinia virus Venus reporter expression, fluorescence; calls by dose curve; tested in A549 cells; also: nearly all actives have a fitted effect of over 30% in size
Sm TGR inh: blocks Schistosoma mansoni thioredoxin glutathione reductase; Q962Y6; purified TGR, DTNB reduction, TNB absorbance 405 nm; Potency, µM (top dose mostly 114 µM), usual class: inhibitors; 3% of 360,000 active; also: nearly all actives have a fitted effect of over 60% in size
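First, TGR (20 nM dispensed) and NADPH were mixed with compound. Second, a 15 min room-temperature incubation followed. Third, further NADPH and then DTNB were added to start the reaction. Finally, TNB absorbance was monitored kinetically.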
HCMV antiviral: inhibitors of human cytomegalovirus; HFF cells, HCMV-luciferase reporter, 72 h; hits give low values; activity change, negative = inhibition, % at 57.5 µM; 4.5% of 410,000 active; in the data active = activity change below about -60%; inconclusive = no clear call, values can overlap the other calls; inactive = above about -39%
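Human foreskin fibroblasts infected with luciferase-reporter HCMV at MOI 1 PFU/cell, compounds at two doses. Luciferase measured 72 h post infection; normalized to buffer-only basal and Salinomycin (10uM) controls.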
Hits are given with their value; i = inactive; ? = inconclusive; nt = no result shown; ! = repeats disagree; [ ] = remark or other dose. Unless noted, calls follow the shape of the dose curve; as a rule, active = well fitted curve in the direction sought with a large enough effect; inconclusive = small, poorly fitted or top-dose-only effect, or another doubt; inactive = no such curve, though single readings can be large; an effect the other way counts as inactive or inconclusive.

SMILES	HCV inh	VACV mCherry inh	FMDV antiviral	VACV Venus inh	Sm TGR inh	HCMV antiviral
CC(C)[C@@H](N)C(=O)NC[C@H]1O[C@@H](n2cnc3c(N)ncnc32)[C@H](O)[C@@H]1O	i	i	i	i	nt	i
Nc1ncncc1-c1ccc2ccccc2c1	i	i	i	i	i	-75
Cc1ccc(S(=O)(=O)CCC(=O)Oc2ccc(-c3nnco3)cc2)cc1	i	i	i	i	20µM	i
COc1ccccc1C(NC(C)=O)c1cc(Cl)c2cccnc2c1O (stereo unspecified)	?	?	i	?	i	-96
O=S(=O)(c1ccc(NC(=S)Nc2ccccc2)cc1)N1CCOCC1	i	i	i	i	44.7µM	i
CN1CCN(C(=O)c2cc3cc(F)ccc3[nH]2)CC1	i	nt	i	nt	i	i
Cc1ccc(C)c(OCc2ccc(C(=O)Nc3ccc([N+](=O)[O-])cn3)o2)c1	2.5µM	nt	?	nt	i	i
CC1C(=O)N2CCCc3cc(NC(=O)C(=O)NCCCc4ccccc4)cc1c32 (stereo unspecified)	?	i	i	i	i	i
NS(=O)(=O)c1ccc(CCNc2ccc(C(F)(F)F)cn2)cc1	i	i	i	i	i	-76.9
CN(CC(=O)Nc1cccc(F)c1)C(=O)CC1CCCCC1	i	?	i	i	i	i
COc1cc(/C=C2\SC(=Nc3ccccc3OC)NC2=O)ccc1O	i	?	i	i	i	i
Cc1cccc(N2CCN(C(=O)C3CCN(S(=O)(=O)N4CCOCC4)CC3)CC2)c1C	10µM	nt	?	nt	i	i
CCOC(=O)c1cnc2ccc(OCC)cc2c1N(C)Cc1ccccc1	11µM	i	?	i	i	i
COc1ccc(OC)c(NC(=O)CCN2CC(C)CC(C)C2)c1 (stereo unspecified)	i	nt	i	nt	i	nt
COc1ccc(C(=O)N2CCC(n3nccc3NC(=O)C3CC3)CC2)c(OC)c1OC	i	nt	i	nt	i	i
Cc1ccnc(NC(=O)/C=C/c2ccccc2[N+](=O)[O-])c1	nt	nt	nt	nt	i	i
O=c1c(O)cccc2cc(O)c(O)c(O)c12	i	i	i	i	8.9µM	i
CCOc1ccc(NS(=O)(=O)c2ccc(C(=O)NCc3ccncc3)cc2)cc1	7.1µM	i	i	i	i	i
CC(C)C(=O)Nc1ccc(NC(=O)c2ccc(COc3ccccc3)cc2)cc1	i	i	i	i	i	i
C=CCN(C(=O)CSc1nc2c(sc3ccccc32)c(=O)n1CCN(CC)CC)c1ccccc1	i	i	?	?	i	-67
O=C1CSC(c2ccncc2)N1Cc1ccc(F)cc1 (stereo unspecified)	i	i	i	i	i	i
COc1cc(/C=C/C(=O)c2ccc3c(c2)OCCO3)cc(Br)c1OCC(=O)N(C)C	7.1µM	2.8µM	7.9µM	?	i	-97
C=CCn1c(SCc2nc3ccccc3c(=O)[nH]2)nc2ccccc2c1=O	i	nt	i	i	i	-60.5
O=C1C=C(NNC(=O)c2ccccc2Br)CCC1	i	i	i	i	i	-62
CCN(CC)c1nc(Nc2ccc(Cl)cc2)nc(OCC#N)n1	?	nt	?	?	i	-67.7
SMILES	HCV inh	VACV mCherry inh	FMDV antiviral	VACV Venus inh	Sm TGR inh	HCMV antiviral
Cc1cccc(NC(=O)Nc2cccc(C#N)c2)n1	?	i	i	i	i	i
CCOC(=O)c1cnc2ccc(OCC)cc2c1NCCc1ccc(OC)c(OC)c1	nt	i[7.34 µM]	28µM	i[7.34 µM]	i	i
CCN(CC)c1ccc(-c2nnc(SCC(=O)N(CCOC)c3c(N)n(CC(C)C)c(=O)[nH]c3=O)o2)cc1	i	8.91µM	i	?	i	i
O=[N+]([O-])c1ccc(C(O)CN2CCOCC2)cc1 (stereo unspecified)	i	i	i	i	i	i
CC(C(N)=O)N1C(=O)NC2(CCCc3ccccc32)C1=O (stereo unspecified)	i	i	i	i	i	i
CN(C)CCn1c(SCc2ccccc2C#N)nc2c(sc3ccccc32)c1=O	i	nt	i	nt	i	-67
COC(=O)c1ccc(C2c3c(-c4ccc(Br)cc4)n[nH]c3C(=O)N2c2ccc(Cl)cc2)cc1 (stereo unspecified)	nt	?	?	?	i	-103

Source: PubChem BioAssay (National Center for Advancing Translational Sciences (NCATS))
